Test results taken from PubChem BioAssay (NCATS).
Inconclusive results are not listed. Entries that show only a call come without a potency. Activity calls are given as the source filed them. Unless noted, calls follow the shape of the dose curve; as a rule, active = well fitted inhibition curve with a large enough effect; inconclusive = small, poorly fitted or top-dose-only effect; inactive = flat fitted curve, though single readings scatter.

Tests used:
[1] = S16 Schwann cell PMP22 intronic element beta-lactamase assay (AID 624044; calls by dose curve; also: nearly all actives have a fitted effect of over 15% in size)
Summary of the method: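 Rat S16 Schwann cells with beta-Lac driven by a PMP22 intronic element, compound-treated 24 h at 37 °C. LiveBLAzer FRET B/G read: 460 nm normalized to potassium clavulanate vs DMSO; 535 nm FRET as viability; concentration-effect curves classified.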

[2] = test system: CP215; assay: qHTS profiling for inhibitors of Plasmodium falciparum proliferation (AID 504749); also: nearly all actives have a fitted effect of over 60% in size; also: potency is read from the fitted curve at half-maximal effect; settings: P. falciparum in erythrocytes, SYBR Green DNA, 72 h; series mostly up to 12.8 µM
Summary of the method: (§1)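 Three-day growth assay of blood-stage parasites in erythrocytes (0.3% parasitemia, 2.5% hematocrit) at 37 C, 5% CO2, quantified by SYBR Green DNA staining after overnight detergent lysis.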

[3] = test system: CP247; assay: as above; settings: P. falciparum in erythrocytes, SYBR Green DNA, 72 h; series mostly up to 12.8 µM
Summary of the method: as §1

[4] = test system: CP297; assay: as above; settings: P. falciparum in erythrocytes, SYBR Green DNA, 72 h; series mostly up to 12.8 µM
Summary of the method: as §1

[5] = test system: DFO2036; assay: as above; settings: P. falciparum in erythrocytes, SYBR Green DNA, 72 h; series mostly up to 12.8 µM
Summary of the method: as §1

[6] = test system: DIV14; assay: as above; settings: P. falciparum in erythrocytes, SYBR Green DNA, 72 h; series mostly up to 12.8 µM
Summary of the method: as §1

[7] = test system: DIV17; assay: as above; settings: P. falciparum in erythrocytes, SYBR Green DNA, 72 h; series mostly up to 12.8 µM
Summary of the method: as §1

[8] = test system: HB3; assay: as above; settings: P. falciparum in erythrocytes, SYBR Green DNA, 72 h; series mostly up to 12.8 µM
Summary of the method: as §1

[9] = test system: SC27B; assay: as above; settings: P. falciparum in erythrocytes, SYBR Green DNA, 72 h; series mostly up to 12.8 µM
Summary of the method: as §1

[10] = test system: 7G8; assay: as above; settings: P. falciparum in erythrocytes, SYBR Green DNA, 72 h; series mostly up to 12.8 µM
Summary of the method: as §1

[11] = test system: W2; assay: as above; settings: P. falciparum in erythrocytes, SYBR Green DNA, 72 h; series mostly up to 12.8 µM
Summary of the method: as §1

[12] = test system: GB4; assay: as above; settings: P. falciparum in erythrocytes, SYBR Green DNA, 72 h; series mostly up to 12.8 µM
Summary of the method: as §1

SMILES | Potency [1] | Potency [2] | Potency [3] | Potency [4] | Potency [5] | Potency [6] | Potency [7] | Potency [8] | Potency [9] | Potency [10] | Potency [11] | Potency [12]
OCC1OC(n2cnc3c(=S)nc[nH]c32)C(O)C1O (stereo not given) | inactive | inactive | inactive | inactive | inactive | inactive | inactive | inactive | inactive |  |  | 
N[C@@H]1C(O)OC(CO)C(O)C1O (stereo not given in full) |  |  | inactive | inactive |  |  | inactive | inactive | inactive | inactive | inactive | 
OCC1OC([S-])[C@H](O)C(O)C1O.[Au+] (stereo not given in full) | inactive | inactive | inactive | inactive | inactive | inactive | inactive | inactive | inactive |  |  | inactive
NC(CCC(=O)N[C@@H](CS)C(=O)NCC(=O)O)C(=O)O (stereo not given in full) | inactive |  |  | 15.1 µM (active) |  | 3.01 µM (active) | 2.69 µM (active) | 3.16 µM (active) |  | 0.708 µM (active) | 3.01 µM (active) | 6.75 µM (active)
CCC1OC(=O)C(C)[C@@H](O[C@H]2C[C@@](C)(OC)C(O)C(C)O2)C(C)[C@@H](O[C@@H]2OC(C)CC(N(C)C)C2O)[C@@](C)(O)CC(C)C(=O)[C@@H](C)C(O)[C@]1(C)O (stereo not given in full) | inactive | inactive | inactive | inactive | inactive | inactive | inactive | inactive | inactive | inactive |  | inactive
CCC1OC(=O)CC(O)C(C)[C@@H](O[C@@H]2OC(C)[C@H](O[C@@H]3C[C@@](C)(O)C(O)C(C)O3)C(N(C)C)C2O)[C@H](CC=O)CC(C)C(=O)/C=C/C(C)=C/[C@@H]1COC1OC(C)C(O)C(OC)[C@@H]1OC (stereo not given in full) | inactive |  |  |  |  |  |  |  |  |  | 0.849 µM (active) | 
CC(=O)OCC(=O)[C@@]12OC3(CCCC3)OC1CC1C3CCC4=CC(=O)C=C[C@@]4(C)[C@]3(F)C(O)C[C@]12C (stereo not given in full) |  |  |  |  |  |  |  |  |  | 11.2 µM (active) | 10.7 µM (active) | 
COc1ccc(-c2cc(=O)c3c(O)cc(O[C@H]4OC(COC5OC(C)C(O)C(O)[C@H]5O)C(O)C(O)C4O)cc3o2)cc1O (stereo not given in full) | inactive | inactive | inactive | inactive | inactive | inactive | inactive | inactive | inactive | inactive |  | inactive
CN(C)CCc1c[nH]c2ccc(CC3COC(=O)N3)cc12 (stereo not given) |  | inactive | inactive | inactive | inactive | inactive | inactive | inactive | inactive |  | inactive | inactive
CCC(=O)O[C@@]1(C(=O)CCl)C(C)CC2C3CCC4=CC(=O)C=C[C@@]4(C)[C@]3(F)C(O)C[C@]21C (stereo not given in full) | inactive |  |  |  | 10 µM (active) | 13.5 µM (active) | 15.1 µM (active) |  |  | 3.98 µM (active) | 5.36 µM (active) | 12 µM (active)
CC[C@@]12CCCN3CCc4c(n(c5ccccc45)[C@](O)(C(=O)OC)C1)C32 (stereo not given in full) |  | inactive | inactive | inactive |  | inactive |  | inactive | inactive |  |  | inactive
COC1OC(CO)C(OC2OC(C(=O)O)C(OC3OC(COS(=O)(=O)O)C(OC4OC(C(=O)O)C(OC5OC(CO)C(OC6OC(C(=O)O)C(OC7OC(COS(=O)(=O)O)C(OC8OC(C(=O)O)=C[C@H](O)C8OS(=O)(=O)O)C(O)C7NC(C)=O)[C@@H](O)C6O)C(O)C5NC(C)=O)[C@@H](O)C4O)C(O)C3NC(C)=O)[C@@H](O)C2O)C(O)C1NC(C)=O (stereo not given in full) | inactive |  |  | inactive |  |  |  |  |  | 7.08 µM (active) | 6.75 µM (active) | 
COC1CC(O[C@H]2/C(C)=C/CC3CC(C[C@]4(CCC(C)C(C5CCCCC5)O4)O3)OC(=O)[C@H]3C=C(C)/C(=N/O)C4OC/C(=C\C=C\[C@@H]2C)[C@@]43O)OC(C)C1O (stereo not given in full) | inactive | inactive |  |  |  |  |  |  |  | 12.6 µM (active) | 13.5 µM (active) | 
CCCCCCCCCc1ccc(OCCOCCOCCOCCOCCOCCOCCOCCOCCO)cc1 |  |  |  |  | inactive |  |  |  |  | 12.6 µM (active) | 15.1 µM (active) | 
